Source: PubChem BioAssay AID686979 (National Center for Advancing Translational Sciences (NCATS), 2013)
Hit rate of the full screen: of about 420,000 compounds, about 50,000 (12%) were called active. About 26% were inconclusive and are not listed. The call rests on the fitted dose curve; in most records, active means well fitted inhibition curve with a large enough effect; inconclusive means small, poorly fitted or top-dose-only effect; inactive means flat fitted curve, though single readings scatter. Shown is part of a subset that was picked to be rich in actives.

experiment: qHTS for Inhibitors of human tyrosyl-DNA phosphodiesterase 1 (TDP1): qHTS in cells in presence of CPT; settings: chicken DT40 Tdp1-/-;hTDP1 cells + 20 nM CPT, ATP luminescence, 48 h; series mostly up to 46.2 µM; activity change, negative = growth inhibition: at the top concentration; further: nearly all actives have a fitted effect of over 55% in size
How it was run: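 Cell growth measured by CellTiter-Glo luminescence after a minimum 48 h, 37 C compound exposure with 20 nM CPT in Tdp1-knockout DT40 cells stably expressing hTDP1, seeded 400/well; qHTS titration format.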
On the % scale 0 is the no-effect control and ±100 the full control effect; potency means the concentration at half of the fitted maximal effect.

Structure (SMILES) | activity change, negative = growth inhibition | Potency
N#CC1=C(N)Oc2[nH]c(=S)[nH]c(=O)c2C12C(=O)Nc1ccccc12 (stereo not drawn) | -39.3% (inactive) | 
O=C(COC(=O)c1cccs1)NCc1cccs1 | 2.73% (inactive) | 
O=c1cc(Cl)c2ccccc2n1-c1ccccc1 | 22% (inactive) | 
O=C(CN1CCN(c2ccccn2)CC1)Nc1ccc(Br)cc1 | -23.7% (inactive) | 
CN(c1ccc(C(=O)NCCC2=CCCCC2)cc1)S(C)(=O)=O | -18.6% (inactive) | 
Cc1ccc(Cn2c(C)c(C(=O)NCc3ccccc3C(F)(F)F)sc2=O)cc1 | -25.2% (inactive) | 
CC1CCCCN1C(=O)CCS(=O)(=O)Cc1ccccc1 (stereo not drawn) | -3.67% (inactive) | 
Cc1ccc(NC(=O)CSc2nc(=O)n(CCN(C)C)c3c2CCCC3)c(C)c1 | 3.71% (inactive) | 
CSc1ccccc1C(=O)NCc1ccccc1 | 1% (inactive) | 
O=C(NCc1ccc(F)cc1)C1CCN(C(=O)Nc2ccc(F)cc2)CC1 | 7.91% (inactive) | 
Cc1ccc(S/C(=N\S(=O)(=O)c2ccc(Cl)cc2)c2ccccc2)cc1 |  | 14.6 µM (active)
Cc1ccccc1SCC(=O)OCC(=O)N1CC(=O)Nc2ccccc21 | 5.39% (inactive) | 
C=CCNC(=S)NNc1ncnc2sc3c(c12)CC(C)(C)OC3 |  | 4.61 µM (active)
COCCn1c(-c2ccc(OC)c(OC)c2)nc2ccccc21 | -3.14% (inactive) | 
Cc1cccc(N2CCN(C(=O)c3cccc(S(=O)(=O)N4CCc5ccccc5C4)c3)CC2C)c1 (stereo not drawn) |  | 9.2 µM (active)
Cc1ccc2oc(C(=O)N3CCN(C)C[C@@H]3C(C)C)c(C)c2c1 | -28% (inactive) | 
Cc1ccc2c(=O)c(C(=O)c3ccc(F)cc3)cn(CC(=O)NC3CCCCC3)c2n1 | -17.8% (inactive) | 
CN(C(=O)COC(=O)CCCc1c[nH]c2ccccc12)c1c(N)n(Cc2ccccc2)c(=O)[nH]c1=O | 7.29% (inactive) | 
O=C(NCCCN1CCOCC1)c1cc(-c2ccccc2F)no1 | -15% (inactive) | 
CN(CC(=O)NCc1ccc(Cl)cc1)S(=O)(=O)c1cccs1 | -1.91% (inactive) | 
COc1ccc(C(=O)NNc2cc(C)nc(NNC(=O)c3ccc(OC)cc3)n2)cc1 | 1.43% (inactive) | 
O=C(Nc1ccccc1)Nc1nc2ccccc2s1 | 1.18% (inactive) | 
N#Cc1ccc(-c2nc3c(Cl)cc(C(F)(F)F)cn3c2Cc2ccccc2C(F)(F)F)cc1 | -1.15% (inactive) | 
Cc1ccc(NN=C2C(=O)OC(C)(C)OC2=O)c(C)c1 | 1.15% (inactive) | 
COc1ccc(/C=N/Nc2nc(-c3ccc(C)cc3)c(C#N)c(=O)[nH]2)cc1 | -1.12% (inactive) | 
CCc1nn(CC(=O)Nc2cc(C)cc(C)c2)c(=O)c2cc3sccc3n12 |  | 4.11 µM (active)
O=C(Nc1cc2c3c(c1)C1CCCC1CN3CC1CCCC21)c1ccc([N+](=O)[O-])cc1 (stereo not drawn) | -17.6% (inactive) | 
CCCCNC(=O)C[C@@H]1C[C@@]2(C(=O)OCC)CCC=C2N(Cc2ccco2)C1=O | -11.1% (inactive) | 
